# HP1b chromo inh = HP1-beta chromodomain-methylated histone interaction inhibition. Potency, µM (titrated, usually from 114 µM), for inactives: at the top dose activity change, negative = inhibition, most hits filed as inhibitors. AlphaScreen HP1-beta / biotin-H3K9me3 peptide binding. hit rate 0.56% among 390,000. AID 540317; further: nearly all actives have a fitted effect of over 70% in size
#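 Compound inhibition of the preformed complex between 50 nM HP1-beta and 50 nM biotinylated H3K9me3 peptide was read by AlphaScreen. Buffer was PBS pH 7.4 with 0.01% Tween-20. Incubations ran 30 min at room temperature, with 10 ug/mL donor/acceptor beads.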
# L3MBTL1 block = inhibitors of human L3MBTL1 | Q9Y468 | AlphaScreen L3MBTL1–H3K9me1 peptide binding | Potency, µM (highest dose often 57.1 µM), for inactives: at the highest dose activity, negative = inhibition, most hits filed as inhibitors | hit rate 0.66% among 230,000 | AID 485360; further: on the % scale 0 is the no-effect control and ±100 the full control effect; nearly all actives have a fitted effect of over 60% in size
# Target sequence (Q9Y468 whole entry, looked up): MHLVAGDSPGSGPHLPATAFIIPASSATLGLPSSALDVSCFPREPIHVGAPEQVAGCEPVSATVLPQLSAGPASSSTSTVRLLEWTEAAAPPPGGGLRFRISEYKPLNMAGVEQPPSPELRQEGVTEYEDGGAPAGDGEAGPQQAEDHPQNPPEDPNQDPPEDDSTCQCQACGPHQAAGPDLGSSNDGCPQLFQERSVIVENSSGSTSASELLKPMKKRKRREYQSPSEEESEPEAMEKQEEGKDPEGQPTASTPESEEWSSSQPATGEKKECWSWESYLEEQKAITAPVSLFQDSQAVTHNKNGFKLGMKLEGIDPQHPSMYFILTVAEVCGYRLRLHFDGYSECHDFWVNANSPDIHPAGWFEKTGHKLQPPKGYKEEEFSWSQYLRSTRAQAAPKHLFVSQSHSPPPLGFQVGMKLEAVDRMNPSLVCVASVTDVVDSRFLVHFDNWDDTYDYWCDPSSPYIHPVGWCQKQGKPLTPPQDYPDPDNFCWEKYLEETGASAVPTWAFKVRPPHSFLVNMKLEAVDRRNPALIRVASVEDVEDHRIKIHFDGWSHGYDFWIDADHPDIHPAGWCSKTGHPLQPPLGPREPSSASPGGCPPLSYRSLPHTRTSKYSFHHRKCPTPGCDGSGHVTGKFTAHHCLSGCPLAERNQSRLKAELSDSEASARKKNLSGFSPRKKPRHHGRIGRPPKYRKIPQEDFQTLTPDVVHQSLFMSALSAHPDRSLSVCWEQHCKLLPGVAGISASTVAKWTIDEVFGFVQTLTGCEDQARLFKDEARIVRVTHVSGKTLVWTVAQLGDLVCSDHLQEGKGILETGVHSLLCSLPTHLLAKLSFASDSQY
#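 AlphaScreen proximity signal between nickel-chelate acceptor and streptavidin donor beads (final 10 ug/mL) reports binding of 50 nM L3MBTL1 to 75 nM biotin-H3 K9me1 peptide; complex incubated with compounds 30 min at room temperature; cefsulodin titration as control.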
# G9a inh = blocks human histone lysine methyltransferase G9a; Q96KQ7; G9a H3K9 monomethylation, AlphaScreen, 2 h; Potency, µM (titrated, usually from 102 µM), without a hit: at the highest dose activity, negative = inhibition, actives largely listed as inhibitors; hit rate 8.8% among 350,000; AID 504332; further: on the % scale 0 is the no-effect control and ±100 the full control effect; nearly all actives have a fitted effect of over 75% in size
#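 AlphaScreen detection with an anti-monomethyl H3K9 antibody quantified product after a 2 h room-temperature reaction containing 500 nM biotinylated H3K9 peptide, 20 µM SAM and 20 nM enzyme, which had been preincubated 15 min with compound.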
# BAZ2B block = blocks human BAZ2B. AlphaScreen BAZ2B-H3K14Ac peptide displacement. hit rate 4.4% among 360,000. Potency, µM (titrated, usually from 114 µM), inactives show top-dose activity change, negative = inhibition, usual class: inhibitors; further: on the % scale 0 is the no-effect control and ±100 the full control effect; nearly all actives have a fitted effect of over 60% in size
#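 AlphaScreen luminescence quantifies BAZ2B engagement of H3K14Ac peptide; the protein and biotinylated peptide are both at 50 nM final, buffer PBS pH 7.4 with 0.01% Tween-20, all steps at room temperature.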
# JMJD2A Tudor = JMJD2A Tudor domain (human) inhibition; O75164; AlphaScreen JMJD2A-Tudor / H3K4me3 peptide binding; Potency, µM (top dose mostly 114 µM), for inactives: at the top dose activity change, negative = inhibition, most hits filed as inhibitors; hit rate 4.4% among 390,000; further: on the % scale 0 is the no-effect control and ±100 the full control effect; nearly all actives have a fitted effect of over 50% in size
# * marks the source's active call; other numbers are inactive results; ? = inconclusive; . = no result given; [ ] = remark or other dose. The list is not random: actives were taken first. Their share in the collection is about 11%. The call rests on the fitted dose curve; in most records, active means well fitted inhibition curve with a large enough effect; inconclusive means small, poorly fitted or top-dose-only effect; inactive means no such curve, though single readings can be large or run the other way. Potency means the concentration at half of the fitted maximal effect.
SMILES,HP1b chromo inh,L3MBTL1 block,G9a inh,BAZ2B block,JMJD2A Tudor
Cc1cccc(CCNC(=O)c2ccc3c(c2)N(Cc2ccccc2F)C(=O)c2ccccc2S3)c1,13%,.,8%[59 µM],-11%,0%
CCOC(=O)c1c(C)[nH]c(CCC(=O)Nc2c(C)cccc2CC)c1C,10%[57 µM],.,10%[59 µM],1%,-14%
CCC(=O)N(Cc1cc(=O)[nH]c2ccccc12)c1ccccc1C,?,-4%,45µM*,-11%,-24%
COc1ccc(NC(=O)C2CCCO2)cc1 (stereo not given),60%,2%,1%[59 µM],1%,-12%
O=c1c(-c2cccs2)nc2cnc(N3CCNCC3)nc2n1CCc1ccccc1,.,.,8%[0.501 µM],.,.
CC(C)Cc1nnc(NC(=O)CN2C(=O)NC3(CCCC3)C2=O)s1,27%,4%,?,9%,-6%
Cc1ccc(/C=N/NC(=O)CN2C(=O)CSc3ccccc32)o1,25%,.,45µM*,-2%,-5%
COc1cccc(C2C(C(=O)c3cc4cccc(OC)c4o3)=C(O)C(=O)N2c2cc(C)on2)c1OC (stereo not given),-11%,-11%,7%[12.7 µM],-29%,?
CC(C)(C)c1ccc(-c2nc(C#N)c(NCCCn3ccnc3)o2)cc1,?,-14%,.,35µM*,?
CCCCNC(=O)c1sc2ncccc2c1-n1cccc1,17%[57 µM],.,-29%[59 µM],-14%,-4%
Cc1occc1C(=O)Nc1nn[nH]n1,0%,.,45µM*,?,45µM*
CCOc1ccc(OCC(=O)Nc2cc3c(cc2C(=O)O)OCCCO3)cc1,36%,.,14µM*,2%,-17%
Clc1cc2cccnc2c2ccccc12,71%,19%,-25%[59 µM],63%,28%
COc1cccc(C(C2=C(O)CC(C)(C)CC2=O)C2C(=O)CC(C)(C)CC2=O)c1 (stereo not given),43%,8%,45µM*,1%,-15%
c1ccc(C[n+]2cccc(-c3ccccc3)c2)cc1,21%,7%,7%[59 µM],3%,-17%[57.1 µM]
CCOc1ccccc1-c1ccc(C(=O)O)o1,.,.,1%[135 µM],.,.
COc1ccccc1Nc1nc(N)nc(CN2CCN(c3ccccc3)CC2)n1,-1%,.,?,50µM*,56µM*
O=c1[nH]c2ccc(NS(=O)(=O)c3ccc(F)c(Cl)c3)cc2[nH]1,-3%,.,?,-3%,?
CCOC(=O)c1cccc(NC(=O)CC(c2ccc(F)cc2)N2Cc3ccccc3C2=O)c1 (stereo not given),31%,.,-10%[59 µM],1%,-2%
OCCNc1nc(Nc2ccc(O)cc2)nc2ccccc12,-7%,.,?,?,?
CCOC(=O)c1ccc(NC(=O)CSc2ncc(S(=O)(=O)c3ccc(C)c(Cl)c3)c(=O)[nH]2)cc1,9%[57 µM],.,10%[59 µM],-14%,-24%
OC(CNC1Cc2ccccc2C1)COc1ccc(Cl)cc1 (stereo not given),30%,.,-28%,-4%,-4%
Cc1ccccc1C(=O)NNC(=O)C(C)N1C(=O)c2ccccc2C1=O (stereo not given),20%,-11%,11µM*,11%,-14%
CCN1CCc2nc3sc(C(=O)N4CCc5ccccc5C4)c(N)c3cc2C1,-19%,.,20µM*,?,79µM*
O=C1OC2(CCCCC2)CC2=C1C1O[C@](c3ccsc3)(Cc3c1ccc1ccccc31)O2,.,.,.,-4%[22.9 µM],.
SMILES,HP1b chromo inh,L3MBTL1 block,G9a inh,BAZ2B block,JMJD2A Tudor
COc1ccc(C(=O)/C=C/C(=O)N(CC(=O)NC2CCCCC2)Cc2cccs2)c(O)c1,14%,-11%,16µM*,-25%,-13%
CC1=C(C(=O)OCc2ccccc2)C(c2ccc(-c3ccccc3)cc2)NC(=O)N1CCCCCC(=O)O (stereo not given),9%,-1%,35µM*,50µM*,?
CCCCNC(=O)c1sc(=S)n2c1[nH]c(=O)c1ccccc12,-32%,-10%,?,50µM*,79µM*
Cc1cc(C)cc(N2C(=O)CSC23C(=O)N(CC(=O)NCCc2ccccc2)c2ccccc23)c1 (stereo not given),26%,.,-7%[59 µM],7%[57.1 µM],-32%
CCCCCCSC1=C(C#N)C(c2ccccc2)CC(=O)N1 (stereo not given),22%,.,-15%[12.7 µM],-29%,-3%
COc1ccc(S(=O)(=O)NNc2nc(C)cc(C)n2)cc1Br,-8%,-2%,22µM*,6%,-15%
Cc1nn(C)c(Oc2cccc(Cl)c2)c1C#N,17%,-17%,23%,8%,20µM*

# Screens from PubChem.
